Source: PubChem BioAssay
Hits are enriched below; roughly 6.3% of the tested compounds scored in any of these assays.
ATXN2 expr inh – reduces ATXN2 reporter expression in HEK-293 cells. HEK-293 ATXN2-luciferase reporter, luminescence, 24 h. AID 1745845. Potency, µM (highest dose often 57 µM), for inactives: top-dose activity change, negative = inhibition, most hits filed as inhibitors. 0.72% of 360,000 active; further: on the % scale 0 is the no-effect control and ±100 the full control effect; nearly all actives have a fitted effect of over 55% in size
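qHTS (up to 57 uM final) was run with 24 h compound exposure of reporter cells at 37 °C. Each well was multiplexed: SteadyGlo luminescence measured ATXN2-luciferase expression after a fluorogenic Gly-Phe-AFC viability readout (25 uM final).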
RORg inh – inhibitors of mouse ROR gamma transcriptional activity | P51450 | Drosophila S2 Gal4-RORgamma UAS-luciferase reporter, 20 h | Potency, µM (doses to about 53.6 µM), for the others: at the highest dose activity change, negative = inhibition, most hits filed as inhibitors | 5.4% of 310,000 active | AID 2551; further: on the % scale 0 is the no-effect control and ±100 the full control effect; nearly all actives have a fitted effect of over 60% in size
Target sequence (P51450 whole entry, looked up, the tested form may be a part): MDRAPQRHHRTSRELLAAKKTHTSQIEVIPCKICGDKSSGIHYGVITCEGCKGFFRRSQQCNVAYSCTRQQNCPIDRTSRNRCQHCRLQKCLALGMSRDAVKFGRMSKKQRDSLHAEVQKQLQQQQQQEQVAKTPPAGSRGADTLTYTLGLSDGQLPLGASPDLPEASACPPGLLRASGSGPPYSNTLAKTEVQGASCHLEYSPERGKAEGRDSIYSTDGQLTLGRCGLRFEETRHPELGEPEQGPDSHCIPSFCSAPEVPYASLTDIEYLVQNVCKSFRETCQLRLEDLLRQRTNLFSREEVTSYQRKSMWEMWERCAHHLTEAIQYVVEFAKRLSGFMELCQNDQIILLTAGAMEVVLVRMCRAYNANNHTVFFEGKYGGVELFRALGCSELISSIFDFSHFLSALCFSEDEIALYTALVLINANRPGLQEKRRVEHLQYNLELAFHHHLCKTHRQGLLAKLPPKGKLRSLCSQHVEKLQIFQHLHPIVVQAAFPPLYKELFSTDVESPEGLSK
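Stable Schneider cell line, Gal4 DNA-binding domain fused to ROR gamma, UAS-luciferase. Cmpd 1 hr RT → CuSO4 700 uM final → 20 hr RT → luciferase reagent 10 min → luminescence.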
ATXN viability – reduces viability in counter-screen for ATXN expression inhibitors | S2 cells (HEK-293 line with an ATXN2-luciferase reporter) viability, CellTiter-Fluor protease fluorescence, 24 h | Potency, µM (highest dose often 56.7 µM), most hits filed as cytotoxic | 0.49% of 400,000 active; further: nearly all actives have a fitted effect of over 40% in size
TGFb SMAD3 inh – blocks TGF-b signaling; 1.2% of 410,000 active; Potency, µM (doses to about 46.1 µM), for the others: at the highest dose activity, negative = inhibition, most hits filed as inhibitors; AID 588855; HepG2 CAGA-GFP TGF-b/SMAD3 reporter, GFP fluorescence, 18 h; TGF-beta stimulated, 500 pg/mL final; further: on the % scale 0 is the no-effect control and ±100 the full control effect; nearly all actives have a fitted effect of over 65% in size
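Inhibition of TGF-beta-driven CAGA-GFP reporter expression in HEPG2 cells is measured by cellular GFP fluorescence after 18 h stimulation with 500 pg/mL recombinant TGF-beta in 1% FBS medium at 37 degrees C.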
VP16 counter – counter-screen for ROR gamma inhibitors: Gal4-VP16 reporter | Drosophila S2 Gal4-VP16 UAS-luciferase, luminescence, 20 h | Potency, µM (titrated, usually from 53.6 µM), inactives show at the highest dose activity, negative = inhibition, actives largely listed as inhibitors | 3.5% of 310,000 active | AID 2546;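 further: Gal4-VP16 expression switched on by copper sulfate through the metallothionein promoter; on the % scale 0 is the no-effect control and ±100 the full control effect; nearly all actives have a fitted effect of over 50% in size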
HepG2 tox – HepG2 cytotoxicity, counter-screen for TGF-b inhibitors. Potency, µM (titrated, usually from 46.1 µM), inactives show at the top dose activity change, negative = cytotoxicity, usual class: cytotoxic. 0.76% of 410,000 active. AID 588856. HepG2 CAGA-GFP viability, ATP luminescence, 18 h
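CellTiter-Glo luminescence gave cytotoxicity after 18 hours at 37 degrees C. The cells were HepG2 CAGA-GFP in 1% FBS DMEM, stimulated with 500 pg/mL TGF-beta after compound addition. %Activity was normalised to no-cell wells (complete cell-killing) and DMSO (no toxicity), and curves were fitted and classified.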
Active calls of the source: *; i = inactive; ? = inconclusive; / = not tested or not shown; ! = not active in a repeat; [ ] = dose if it differs, or a comment. The call rests on the fitted dose curve; in most records, active means well fitted curve in the direction sought with a large enough effect; inconclusive means small, poorly fitted or top-dose-only effect, or another doubt; inactive means no such curve, though single readings can be large; an effect the other way counts as inactive or inconclusive. Potency means the concentration at half of the fitted maximal effect.

SMILES	ATXN2 expr inh	RORg inh	ATXN viability	TGFb SMAD3 inh	VP16 counter	HepG2 tox
O/C(=C\c1nc2ccccc2nc1/C=C(\O)c1ccccc1)c1ccccc1	26.8%	10µM*	i	-7.3%	4.8%[10 µM]	-14.7%
O=C(Cc1ccc(Cl)c(Cl)c1)NNC(=S)NCC1CCCO1 (stereo not drawn)	-15.0%	?	i	-6.0%	-14.1%	-46.5%
COc1ccc(C2Nc3ccccc3C(=O)N2Cc2ccco2)cc1COc1c(C)cccc1C (stereo not drawn)	/	/	/	?	/	-73.4%
O=C(NCc1nnc2n1CCN(Cc1ccccc1C(F)(F)F)CC2)c1ccncc1	/	/	i	/	/	/
CN(C)CCN1CCN(c2cccc(Cl)c2)C1=O	17.1%	/	i	/	/	/
CCc1ccc(/C=C2/SC(=S)N(CCC(=O)Nc3ccc(C(=O)O)cc3)C2=O)cc1	/	3.55µM*	/	/	-6.9%	/
Cc1ccccc1NC1=NC(=S)N(c2ccccc2)C12CCOC(C)(C)C2 (stereo not drawn)	/	6.31µM*	/	-3.3%	17.8µM*	6.1%
CN(C)CCN1CCN(C2CN(Cc3cn(Cc4ccccc4C(F)(F)F)nn3)S(=O)(=O)C2)CC1 (stereo not drawn)	5.1%	/	i	-8.0%	/	-4.3%
CNC(=O)/C(C#N)=C/c1c(N(Cc2ccccc2)Cc2ccccc2)nc2c(C)cccn2c1=O	-6.7%	5.1%	?	12.6µM*	-14.1%	6.4%
Nc1ccc(C(=O)NN2C(=O)[C@H](Cl)C2c2ccc(Cl)cc2)cc1 (stereo partly drawn)	?	/	13.4µM*	0.0%	/	-87.8%
Cc1ccc(C(=O)NC(=S)NCC2CCCO2)cc1Br (stereo not drawn)	44.4%	5.01µM*	?	1.5%	?	-16.8%
O=C(CSCCO)Nc1ccc(C23CC4CC(CC(C4)C2)C3)cc1	21.1%	-2.5%	i	-4.9%	8.91µM*	-2.8%
CCOc1c(OC(C)=O)ccc(/C=C/c2ccc3cccc(OC(C)=O)c3n2)c1[N+](=O)[O-]	-1.1%	3.16µM*	?	12.6µM*	3.55µM*	-74.0%
CC(=O)NNc1nc(-c2ccccc2)cs1	-6.2%	1.8%	i	1.5%	-6.4%[10 µM]	2.1%
COc1ncnc2c1ncn2CCCNCc1ccccc1	-0.4%	/	i	-9.8%	/	-18.2%
CC(NC(=O)c1cccnc1)c1nnc2n1CCN(Cc1ccc(-c3ccccc3)cc1)CC2 (stereo not drawn)	/	/	i	/	/	/
COC(=O)C1=C(C)N(Cc2ccccc2)C(=NCC(C)C)N[C@H]1c1ccc(Br)cc1	/	1.78µM*	/	/	7.08µM*	/
Cc1ccc(S(=O)(=O)NCc2ccncc2)cc1C	-14.7%	11.2µM*	?	-27.4%	3.98µM*	-16.8%
COc1cc2c(cc1OC)C(c1ccc(-c3ccc(Cl)c(Cl)c3)o1)=NCC2	?	12.6µM*	i	11.2µM*	?	11.2µM*!
O=C(CSc1nc(-c2ccc(F)cc2)[nH]c1-c1ccc(F)cc1)Nc1ccc2c(c1)OCCO2	?	/	/	7.94µM*	/	-57.4%
CC1=C(C(=O)N(C(C)C)C(C)C)CC(CC(=O)NCc2cccs2)C(=O)N1CCCN1CCCC1=O (stereo not drawn)	13.0%	/	i	-3.3%	/	-2.9%
CC(C)Oc1ccc(C(=O)NCC2Cc3cc(F)cc(-c4cnccn4)c3O2)cc1 (stereo not drawn)	/	/	i	/	/	/
COc1ccc(Cc2nc3ccc(C(=O)NCc4cc(C)no4)cc3o2)cc1OC	7.4%	?	?	0.0%	?	-4.1%
CCSc1nnc(NC(=O)c2ccc3ccccc3n2)s1	?	1µM*	/	?	0.708µM*	-18.4%
Cc1cccc(NC(=O)CSc2nc(=O)n(Cc3cccnc3)c3c2CCC3)c1	-14.6%	/	i	17.8µM*	/	-33.3%
SMILES	ATXN2 expr inh	RORg inh	ATXN viability	TGFb SMAD3 inh	VP16 counter	HepG2 tox
CCSc1nc(-c2ccc(OC)cc2)nc2c1Cc1c(CO)cnc(C)c1O2	/	/	/	-4.2%	/	-9.4%
COc1ccc(OC)c(CCNC(=O)c2cc3c(-c4ccccc4F)nn(C)c3s2)c1	25.1µM*	/	?	?	/	-41.3%
Cc1cc(C)nc(-n2nc(C)c(Br)c2Nc2ccc(Br)cc2)n1	-9.7%	?	i	0.9%	0.891µM*	-29.4%
COc1ccc(NC(=O)CCS(=O)(=O)c2nc(-c3ccc4c(c3)OCO4)cc(C(F)(F)F)n2)cc1	/	/	/	?	/	11.2µM*
CCNc1nc(NCC)nc(-n2nc(C)cc2C)n1	-19.5%	0.708µM*	i	?	2.24µM*	1.6%
COc1cc(C(=O)Nc2ccc(OCc3cc(=O)n4cccc(C)c4n3)cc2)cc(OC)c1OC	/	/	/	-2.9%	/	-0.6%
COC(=O)C1=C(C)N(Cc2ccccc2)C(=NCCc2cccnc2)N[C@H]1c1ccc(Br)cc1	31.6µM*	?	?	?	-24.0%	15.8µM*
Cc1cccc2nc(CSc3nnnn3-c3ccccc3)cn12	0.0%	1.3%	i	-7.6%	2.7%	-15.0%
COc1ccc(N=c2nc(-c3ccc(C)cc3)n(-c3ccccc3)s2)cc1	/	/	/	3.16µM*	/	-62.1%
O=C(Nc1cccc(C(=O)OCc2cc(=O)n3c4c(sc3n2)CCCC4)c1)c1ccc(Cl)cc1	/	/	/	10µM*	/	-31.4%
CC[C@@H]1C(=O)N(C)c2cnc(Nc3ccc(C(=O)NC4CCN(C)CC4)cc3OC)nc2N1C1CCCC1	-6.1%	/	/	/	/	/
COc1cccc(NC(=O)Nc2ccc(CC(=O)O)cc2)c1	-16.6%	?	?	4.1%	20µM*	-0.2%
N#CC(C#N)=Cc1ccc(OC(=O)c2ccccn2)cc1	24.7%	12.6µM*	i	-11.9%	-25.1%	-9.9%
O=C(NCc1nnc2n1CCN(Cc1ccnc3ccccc13)CC2)c1cccc(F)c1	/	/	i	/	/	/
N=c1nc(-c2ccccc2)n(-c2ccccc2)s1	/	/	/	-1.1%	/	-12.7%
Nc1nc(CCl)nc(Nc2ccccc2)n1	?	-20.0%	/	?	-29.3%	-59.7%
O=C(Nc1nnc(-c2ccco2)o1)c1cccc(Cl)c1	/	3.55µM*	i	-7.1%	2.82µM*	6.8%
Cc1nnc2c(N3CCN(c4ccccc4F)CC3)nc3ccccc3n12	-7.7%	/	i	-0.1%	/	-8.9%
CCNC(=O)C1CCCN(C(=O)c2ccco2)CC1 (stereo not drawn)	15.2%	/	i	?	/	-38.7%
Cc1ccc(NNC(=O)C(O)(c2cccc(C(F)(F)F)c2)c2cccc(C(F)(F)F)c2)cc1	-24.6%	?	i	?	?	-114.4%
O=c1[nH]c2ccccc2c(O)c1SCCO	22.6%	-16.1%	i	-12.9%	-10.0%	-4.2%
CCCSc1nnc(NC(=O)Cc2coc3cc(C)ccc23)s1	6.6%	/	i	16.2%	/	3.4%
COc1cccc(/C=C2\SC(=S)N(CCCC(=O)N3CCCCC3CCO)C2=O)c1 (stereo not drawn)	/	3.55µM*	/	?	2.82µM*	-42.6%
